# Experimental data as given in paper PMC12431657, “Discovery and mechanistic insights of dibenzoylmethane as a broad spectrum inhibitor of coronavirus” (PLOS Pathogens, 2025).
# System: HCoV-OC43
# Parameters: species or system RD
# Settings: 24 h, 10 µM; inhibitor
row,SMILES,OC43 Inhibition rate
1,"Cc1c([C@H](C)[C@@H]2NC[C@@H](C)C[C@H]2O)ccc2c1C[C@H]1[C@H]2CC=C2C[C@@H](O)CC[C@@]21C [Veratramine, veratramine]",77.2
2,"CC1=C[C@]23C(=O)[C@@H](C=C(COC(=O)c4ccccc4)[C@@H](O)[C@]2(O)[C@H]1OC(=O)c1ccccc1)[C@H]1[C@@H](C[C@H]3C)C1(C)C [Ingenol 3,20-dibenzoate, ingenol 3,20-dibenzoate]",82.9
3,C=C1C(=O)O[C@@H]2[C@H]3O[C@]3(C)CC/C=C(\C)CC[C@@H]12 [Parthenolide],36.9
